Consider 1 sequence from publication PMC7862700, “An all-to-all approach to the identification of sequence-specific readers for epigenetic DNA modifications on cytosine”.

Holding throughout (test): DAPPL (digital affinity profiling via proximity ligation, sequencing); 10 mM Tris-HCl pH 7.5, 50 mM NaCl, 1 mM DTT, 4% glycerol, room temperature, 30 min; GST-TFs on glutathione beads, 16-mer random dsDNA library, 0.1% formaldehyde crosslink after washing; high values mean tight binding
Common to all, as to conditions: protein: recombinant; tags: N-terminal GST; dsDNA, one strand shown

One test concerns the target T1, ELK1 (Homo sapiens, UniProt P19419 1-428).
T1 sequence: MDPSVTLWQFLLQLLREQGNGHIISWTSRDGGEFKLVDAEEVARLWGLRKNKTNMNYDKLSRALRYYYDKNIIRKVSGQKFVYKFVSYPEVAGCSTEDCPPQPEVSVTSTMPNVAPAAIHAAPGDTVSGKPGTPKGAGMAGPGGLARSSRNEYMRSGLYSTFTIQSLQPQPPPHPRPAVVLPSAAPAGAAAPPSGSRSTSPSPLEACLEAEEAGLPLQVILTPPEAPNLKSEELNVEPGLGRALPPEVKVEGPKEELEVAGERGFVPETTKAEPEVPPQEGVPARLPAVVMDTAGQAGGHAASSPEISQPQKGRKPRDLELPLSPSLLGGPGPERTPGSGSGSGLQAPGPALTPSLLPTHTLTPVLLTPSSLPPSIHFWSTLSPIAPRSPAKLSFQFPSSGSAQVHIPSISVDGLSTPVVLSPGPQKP
An outline of the steps:
(§1)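 Each value of binding signal is a hexamer's read frequency for a factor divided by the same hexamer's frequency in the tag-only sample. Barcoded, bead-captured GST fusions of human transcription factors made in yeast were pooled with that sample and incubated with 200 nmole of a random double-stranded 16-mer DNA library in Tris/NaCl/DTT/glycerol buffer at room temperature for 30 min. Washing, 0.1% formaldehyde crosslinking, proximity ligation, PCR and Illumina NextSeq500 sequencing followed.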

Another test addresses T2, GABPA (Homo sapiens, UniProt Q06546 1-454).
T2 sequence: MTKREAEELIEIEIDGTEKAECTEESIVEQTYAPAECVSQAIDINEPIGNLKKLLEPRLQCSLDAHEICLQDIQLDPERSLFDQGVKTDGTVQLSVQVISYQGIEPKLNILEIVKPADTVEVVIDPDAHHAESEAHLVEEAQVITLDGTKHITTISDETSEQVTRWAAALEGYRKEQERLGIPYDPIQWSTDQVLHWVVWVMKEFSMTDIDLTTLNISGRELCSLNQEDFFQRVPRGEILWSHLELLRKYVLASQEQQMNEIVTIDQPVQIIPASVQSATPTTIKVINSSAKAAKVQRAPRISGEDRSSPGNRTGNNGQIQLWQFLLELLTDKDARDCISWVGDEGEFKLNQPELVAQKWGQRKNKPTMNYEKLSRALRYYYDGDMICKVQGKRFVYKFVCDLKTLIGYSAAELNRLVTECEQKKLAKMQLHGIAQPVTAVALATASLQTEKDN
Summed up:
as §1

In a further test the target is T3, ERG (Homo sapiens, UniProt P11308 1-479).
T3 sequence: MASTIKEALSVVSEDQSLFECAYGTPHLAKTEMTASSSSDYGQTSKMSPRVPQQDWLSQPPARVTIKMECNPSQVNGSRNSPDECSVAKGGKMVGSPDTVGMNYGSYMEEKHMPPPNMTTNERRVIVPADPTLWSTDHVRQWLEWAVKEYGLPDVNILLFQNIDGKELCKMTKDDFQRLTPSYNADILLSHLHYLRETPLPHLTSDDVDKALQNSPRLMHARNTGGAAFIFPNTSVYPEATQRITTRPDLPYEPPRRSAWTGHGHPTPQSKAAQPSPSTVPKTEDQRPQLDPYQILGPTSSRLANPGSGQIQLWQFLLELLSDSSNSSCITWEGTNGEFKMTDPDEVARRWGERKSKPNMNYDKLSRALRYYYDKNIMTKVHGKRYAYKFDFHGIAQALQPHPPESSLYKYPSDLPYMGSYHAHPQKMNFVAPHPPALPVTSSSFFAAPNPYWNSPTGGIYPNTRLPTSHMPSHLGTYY
Summed up:
as §1

Another test has as its target ELF1 (Homo sapiens, UniProt P32519 1-619). An outline of the steps: as §1
In another test the target is T4, EHF (Homo sapiens, UniProt Q9NZC4 1-300).
T4 sequence: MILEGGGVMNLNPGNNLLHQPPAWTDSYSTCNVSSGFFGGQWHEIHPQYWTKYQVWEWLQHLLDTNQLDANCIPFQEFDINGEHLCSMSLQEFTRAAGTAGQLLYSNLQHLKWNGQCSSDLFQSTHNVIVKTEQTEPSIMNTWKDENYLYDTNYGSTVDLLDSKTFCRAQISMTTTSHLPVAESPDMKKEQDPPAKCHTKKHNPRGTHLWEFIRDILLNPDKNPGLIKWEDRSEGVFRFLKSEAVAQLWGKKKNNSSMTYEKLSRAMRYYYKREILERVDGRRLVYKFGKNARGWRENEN
Summed up: as §1

The target of the next test is SPI1 (Homo sapiens, UniProt P17947 1-270). An outline of the steps: as §1
A further test addresses SPIB (Homo sapiens, UniProt Q01892 1-262). Summed up: as §1
In a further test the target is ETV5 (Homo sapiens, UniProt P41161 1-510). An outline of the steps:
as §1

The next test has as its target T5, SPIC (Homo sapiens, UniProt Q8N5J4 1-248).
T5 sequence: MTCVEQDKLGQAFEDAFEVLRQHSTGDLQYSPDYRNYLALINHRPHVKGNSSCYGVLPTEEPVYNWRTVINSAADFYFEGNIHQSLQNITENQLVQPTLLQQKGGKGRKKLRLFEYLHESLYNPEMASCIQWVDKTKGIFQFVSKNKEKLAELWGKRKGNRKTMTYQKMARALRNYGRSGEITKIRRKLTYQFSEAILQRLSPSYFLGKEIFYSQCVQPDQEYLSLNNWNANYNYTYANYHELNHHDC
Summed up: as §1

A further test addresses ELF4 (Homo sapiens, UniProt Q99607 1-663). An outline of the steps: as §1
For the next test, the target named is T6, ELK4 (Homo sapiens, UniProt P28324-2 1-405).
T6 sequence: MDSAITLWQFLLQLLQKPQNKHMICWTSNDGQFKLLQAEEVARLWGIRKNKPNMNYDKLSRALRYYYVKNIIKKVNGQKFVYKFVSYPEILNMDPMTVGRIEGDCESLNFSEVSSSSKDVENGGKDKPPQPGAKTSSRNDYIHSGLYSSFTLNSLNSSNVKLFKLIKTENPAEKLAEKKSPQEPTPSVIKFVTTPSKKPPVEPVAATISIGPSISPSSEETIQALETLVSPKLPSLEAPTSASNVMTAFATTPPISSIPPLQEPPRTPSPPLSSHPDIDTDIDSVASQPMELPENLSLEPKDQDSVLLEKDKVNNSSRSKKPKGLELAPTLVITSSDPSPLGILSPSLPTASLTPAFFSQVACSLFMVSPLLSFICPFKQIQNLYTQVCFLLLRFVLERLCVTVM
Summed up:
as §1

The next test addresses T7, ELF3 (Homo sapiens, UniProt P78545 1-371).
T7 sequence: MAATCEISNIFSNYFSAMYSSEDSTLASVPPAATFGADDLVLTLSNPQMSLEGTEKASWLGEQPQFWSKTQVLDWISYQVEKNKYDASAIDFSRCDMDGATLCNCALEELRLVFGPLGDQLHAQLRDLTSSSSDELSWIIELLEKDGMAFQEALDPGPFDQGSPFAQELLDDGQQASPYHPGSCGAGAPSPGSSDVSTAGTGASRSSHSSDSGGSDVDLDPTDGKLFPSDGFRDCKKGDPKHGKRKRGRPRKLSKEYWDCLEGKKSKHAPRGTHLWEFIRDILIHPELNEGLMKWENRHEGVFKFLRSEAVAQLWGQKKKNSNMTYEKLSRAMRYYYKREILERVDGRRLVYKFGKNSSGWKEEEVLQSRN
Summed up:
as §1

Another test concerns the target ETV1 (Homo sapiens, UniProt P50549 1-477). An outline of the steps: as §1
The target in a further test is T8, ETV3L (Homo sapiens, UniProt Q6ZN32 1-361).
T8 sequence: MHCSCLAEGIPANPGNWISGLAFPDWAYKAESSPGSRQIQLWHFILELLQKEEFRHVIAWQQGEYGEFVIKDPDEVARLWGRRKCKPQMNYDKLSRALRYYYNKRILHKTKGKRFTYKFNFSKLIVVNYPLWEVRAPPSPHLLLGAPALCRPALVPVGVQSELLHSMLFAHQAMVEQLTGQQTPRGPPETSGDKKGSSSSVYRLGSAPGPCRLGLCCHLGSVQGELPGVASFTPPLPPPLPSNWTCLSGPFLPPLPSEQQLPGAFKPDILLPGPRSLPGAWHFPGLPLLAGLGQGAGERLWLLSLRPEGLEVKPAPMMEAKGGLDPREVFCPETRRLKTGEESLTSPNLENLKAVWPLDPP
An outline of the steps: as §1

The next test has as its target T9, ETS2 (Homo sapiens, UniProt P15036 1-469).
T9 sequence: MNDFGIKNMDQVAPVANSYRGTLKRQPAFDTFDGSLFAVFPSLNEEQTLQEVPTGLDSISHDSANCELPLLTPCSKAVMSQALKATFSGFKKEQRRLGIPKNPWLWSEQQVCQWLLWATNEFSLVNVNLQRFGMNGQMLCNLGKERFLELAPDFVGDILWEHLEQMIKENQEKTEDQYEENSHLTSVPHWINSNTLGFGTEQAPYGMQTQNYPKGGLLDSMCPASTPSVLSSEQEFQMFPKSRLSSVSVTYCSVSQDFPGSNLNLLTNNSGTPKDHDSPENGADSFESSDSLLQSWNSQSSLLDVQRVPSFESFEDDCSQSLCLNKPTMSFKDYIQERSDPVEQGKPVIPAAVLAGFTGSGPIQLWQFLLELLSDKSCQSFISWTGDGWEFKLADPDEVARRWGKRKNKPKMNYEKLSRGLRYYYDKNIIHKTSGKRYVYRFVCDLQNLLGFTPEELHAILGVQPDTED
An outline of the steps:
as §1

A further test deals with T10, SPDEF (Homo sapiens, UniProt O95238 1-335).
T10 sequence: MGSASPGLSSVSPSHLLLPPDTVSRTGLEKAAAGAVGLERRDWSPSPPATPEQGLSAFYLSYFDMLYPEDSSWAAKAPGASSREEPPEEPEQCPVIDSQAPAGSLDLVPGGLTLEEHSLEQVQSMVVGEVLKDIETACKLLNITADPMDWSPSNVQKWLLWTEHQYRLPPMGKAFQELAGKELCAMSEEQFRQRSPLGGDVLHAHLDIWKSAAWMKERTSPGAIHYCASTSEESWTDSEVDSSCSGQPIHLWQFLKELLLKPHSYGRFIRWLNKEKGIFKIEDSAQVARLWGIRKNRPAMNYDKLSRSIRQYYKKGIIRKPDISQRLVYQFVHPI
An outline of the steps:
as §1

For another test, the target named is T11, ETV7 (Homo sapiens, UniProt Q9Y603 1-341).
T11 sequence: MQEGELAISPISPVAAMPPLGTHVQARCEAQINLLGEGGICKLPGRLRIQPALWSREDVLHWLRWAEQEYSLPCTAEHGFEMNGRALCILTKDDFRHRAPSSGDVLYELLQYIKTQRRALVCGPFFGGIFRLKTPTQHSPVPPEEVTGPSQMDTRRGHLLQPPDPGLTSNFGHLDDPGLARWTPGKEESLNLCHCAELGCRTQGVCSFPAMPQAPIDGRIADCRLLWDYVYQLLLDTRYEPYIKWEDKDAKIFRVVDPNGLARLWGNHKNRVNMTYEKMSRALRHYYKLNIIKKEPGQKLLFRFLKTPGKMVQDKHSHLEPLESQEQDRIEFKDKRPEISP
An outline of the steps:
as §1

The next test concerns the target ETV6 (Homo sapiens, UniProt P41212 1-452). Summed up:
as §1

Sequence of ELF4 (Q99607 whole entry): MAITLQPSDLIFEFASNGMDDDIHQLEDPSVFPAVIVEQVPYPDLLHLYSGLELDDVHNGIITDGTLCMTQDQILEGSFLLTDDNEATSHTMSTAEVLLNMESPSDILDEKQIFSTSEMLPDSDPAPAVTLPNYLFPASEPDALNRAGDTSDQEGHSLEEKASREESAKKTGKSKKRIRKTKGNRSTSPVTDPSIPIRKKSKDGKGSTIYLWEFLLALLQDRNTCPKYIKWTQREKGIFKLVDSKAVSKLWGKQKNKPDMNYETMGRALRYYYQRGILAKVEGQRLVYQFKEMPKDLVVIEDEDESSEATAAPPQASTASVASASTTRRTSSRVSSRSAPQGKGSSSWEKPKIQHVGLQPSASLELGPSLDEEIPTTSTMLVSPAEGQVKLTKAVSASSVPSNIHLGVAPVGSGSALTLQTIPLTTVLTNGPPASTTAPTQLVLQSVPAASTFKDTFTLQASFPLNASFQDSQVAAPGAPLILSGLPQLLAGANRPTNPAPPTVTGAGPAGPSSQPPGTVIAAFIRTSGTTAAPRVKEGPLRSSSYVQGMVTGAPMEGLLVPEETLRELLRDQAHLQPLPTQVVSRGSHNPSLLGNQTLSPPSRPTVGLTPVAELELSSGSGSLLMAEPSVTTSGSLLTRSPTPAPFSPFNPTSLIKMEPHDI
Sequence of ETV6 (P41212 whole entry): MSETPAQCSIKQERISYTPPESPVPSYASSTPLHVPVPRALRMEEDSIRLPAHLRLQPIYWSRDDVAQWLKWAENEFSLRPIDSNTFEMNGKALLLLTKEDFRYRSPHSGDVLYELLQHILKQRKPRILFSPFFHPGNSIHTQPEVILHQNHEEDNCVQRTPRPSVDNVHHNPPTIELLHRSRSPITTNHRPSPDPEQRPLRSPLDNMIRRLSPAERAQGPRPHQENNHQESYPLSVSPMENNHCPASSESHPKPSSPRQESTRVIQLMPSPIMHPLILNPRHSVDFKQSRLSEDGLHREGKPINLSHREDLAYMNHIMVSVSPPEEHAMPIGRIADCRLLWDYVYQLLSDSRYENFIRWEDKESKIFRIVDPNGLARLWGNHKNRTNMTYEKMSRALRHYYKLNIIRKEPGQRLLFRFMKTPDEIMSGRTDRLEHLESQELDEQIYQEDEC
Sequence of ELF1 (P32519 whole entry): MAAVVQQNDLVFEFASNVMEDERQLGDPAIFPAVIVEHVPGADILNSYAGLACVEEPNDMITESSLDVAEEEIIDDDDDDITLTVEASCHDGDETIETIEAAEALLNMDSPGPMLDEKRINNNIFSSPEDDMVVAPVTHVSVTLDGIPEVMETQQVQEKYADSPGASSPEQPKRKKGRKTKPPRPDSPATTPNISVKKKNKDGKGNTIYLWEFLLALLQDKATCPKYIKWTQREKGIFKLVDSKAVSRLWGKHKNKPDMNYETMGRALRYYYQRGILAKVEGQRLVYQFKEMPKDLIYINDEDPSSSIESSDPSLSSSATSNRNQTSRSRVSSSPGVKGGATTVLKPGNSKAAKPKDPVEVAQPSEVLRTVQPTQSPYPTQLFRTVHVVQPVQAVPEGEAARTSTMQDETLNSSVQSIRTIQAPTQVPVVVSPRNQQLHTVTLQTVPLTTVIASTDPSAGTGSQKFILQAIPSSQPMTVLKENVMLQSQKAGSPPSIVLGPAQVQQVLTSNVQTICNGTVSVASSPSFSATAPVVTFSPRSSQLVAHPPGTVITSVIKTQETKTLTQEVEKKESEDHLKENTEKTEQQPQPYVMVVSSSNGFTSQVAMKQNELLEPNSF
Sequence of ETV1 (P50549 whole entry): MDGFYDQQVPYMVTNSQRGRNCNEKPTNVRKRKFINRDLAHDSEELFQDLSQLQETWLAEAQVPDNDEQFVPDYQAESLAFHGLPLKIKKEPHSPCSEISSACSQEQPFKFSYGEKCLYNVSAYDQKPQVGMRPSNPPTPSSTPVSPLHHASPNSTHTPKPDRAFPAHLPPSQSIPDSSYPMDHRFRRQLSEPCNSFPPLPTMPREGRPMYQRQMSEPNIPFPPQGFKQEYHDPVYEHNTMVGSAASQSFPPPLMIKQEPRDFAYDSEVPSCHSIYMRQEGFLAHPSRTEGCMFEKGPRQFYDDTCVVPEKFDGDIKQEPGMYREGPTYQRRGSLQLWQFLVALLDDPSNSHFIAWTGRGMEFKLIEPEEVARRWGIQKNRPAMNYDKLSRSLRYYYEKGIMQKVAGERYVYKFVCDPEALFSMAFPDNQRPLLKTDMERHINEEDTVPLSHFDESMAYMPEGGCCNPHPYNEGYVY
Sequence of SPIB (Q01892 whole entry): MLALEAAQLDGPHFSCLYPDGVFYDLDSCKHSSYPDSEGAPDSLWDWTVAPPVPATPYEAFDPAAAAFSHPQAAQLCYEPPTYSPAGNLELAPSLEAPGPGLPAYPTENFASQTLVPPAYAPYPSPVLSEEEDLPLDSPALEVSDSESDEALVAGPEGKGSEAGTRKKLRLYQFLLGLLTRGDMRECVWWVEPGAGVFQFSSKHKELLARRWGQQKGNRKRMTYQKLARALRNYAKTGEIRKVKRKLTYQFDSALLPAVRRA
Sequence of ETV5 (P41161 whole entry): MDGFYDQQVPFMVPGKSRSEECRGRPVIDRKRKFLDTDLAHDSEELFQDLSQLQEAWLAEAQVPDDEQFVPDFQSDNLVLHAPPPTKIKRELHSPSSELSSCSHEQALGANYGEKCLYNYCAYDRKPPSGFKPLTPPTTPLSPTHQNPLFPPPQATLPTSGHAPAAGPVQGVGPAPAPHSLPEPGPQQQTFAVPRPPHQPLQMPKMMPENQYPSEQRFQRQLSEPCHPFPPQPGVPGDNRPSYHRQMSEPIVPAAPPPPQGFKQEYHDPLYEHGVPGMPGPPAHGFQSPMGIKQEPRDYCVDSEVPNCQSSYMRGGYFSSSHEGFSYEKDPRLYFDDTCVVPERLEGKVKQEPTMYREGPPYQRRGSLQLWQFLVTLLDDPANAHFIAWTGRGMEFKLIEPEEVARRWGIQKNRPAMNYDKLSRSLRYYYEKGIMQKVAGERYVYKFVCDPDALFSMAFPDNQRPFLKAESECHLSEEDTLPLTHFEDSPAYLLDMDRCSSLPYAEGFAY

For GCAGCT, the binding signal with ELK1 is 1.04 fold enrichment (6-mer frequency, TF over GST control); with GABPA it was 1.07 fold enrichment (6-mer frequency, TF over GST control); in the test with ERG, 1.02 fold enrichment (6-mer frequency, TF over GST control); with ELF1, 1.06 fold enrichment (6-mer frequency, TF over GST control); with EHF it was 1.03 fold enrichment (6-mer frequency, TF over GST control); with SPI1, 1 fold enrichment (6-mer frequency, TF over GST control). Moreover, the binding signal is 1.01 fold enrichment (6-mer frequency, TF over GST control) with SPIB; 1.08 fold enrichment (6-mer frequency, TF over GST control) with ETV5; 1.14 fold enrichment (6-mer frequency, TF over GST control) in the test with SPIC; 1.06 fold enrichment (6-mer frequency, TF over GST control) in the test with ELF4; 1.08 fold enrichment (6-mer frequency, TF over GST control) in the test with ELK4; 1.07 fold enrichment (6-mer frequency, TF over GST control) in the test with ELF3. Moreover, the binding signal with ETV1 was 1.13 fold enrichment (6-mer frequency, TF over GST control); with ETV3L it was 1.08 fold enrichment (6-mer frequency, TF over GST control); with ETS2 it was 1.08 fold enrichment (6-mer frequency, TF over GST control); with SPDEF, 1.06 fold enrichment (6-mer frequency, TF over GST control); with ETV7 it was 1.11 fold enrichment (6-mer frequency, TF over GST control); in the test with ETV6, 1.06 fold enrichment (6-mer frequency, TF over GST control).
